# Data reported in PubChem BioAssay (NCI).
# This is part of a sample that, as a whole, favours compounds with a hit. Of some 79,000 tested, about 15% had one in any assay. Values without a mark were called inactive. Active and inactive are the calls of the source. Rule as the data show it: active = growth inhibition above about 70%; inactive = the rest.
# Key:
# [1] = NCI Yeast Anticancer Drug Screen. Data for the rad50 strain (AID 155);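 also: 0% = growth of vehicle-only cultures of the same strain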; settings: S. cerevisiae rad50 strain growth inhibition; at 50.0 µM; active compounds read high
# Method in brief: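 Inhibition values express reduced yeast growth in compound-treated cultures relative to vehicle-treated controls.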
# [2] = NCI Yeast Anticancer Drug Screen. Data for the mec2-1 strain (AID 157); settings: S. cerevisiae mec2-1 strain, at 50.0 µM, active compounds read high
# Method in brief: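 Yeast mec2-1 mutant treated with compound. Readout: growth inhibition vs vehicle controls.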
# [3] = NCI Yeast Anticancer Drug Screen. Data for the sgs1 mgt1 strain (AID 161);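 also: 0% = growth of cultures given vehicle only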; settings: S. cerevisiae sgs1 mgt1 strain, at 50.0 µM, active compounds read high
# Method in brief: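 Inhibition of yeast growth, normalised to vehicle-treated controls, is reported for a strain bearing genetic alterations in DNA damage repair.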
# [4] = NCI Yeast Anticancer Drug Screen. Data for the cln2 rad14 strain (AID 165);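 also: 0% = growth equal to vehicle treated cultures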; settings: S. cerevisiae cln2 rad14 strain, at 50.0 µM, active compounds read high
# Method in brief: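 cln2 rad14 yeast strain; compound exposure; growth inhibition read vs vehicle controls.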
# [5] = NCI Yeast Anticancer Drug Screen. Data for the mlh1 rad18 strain (AID 175); settings: S. cerevisiae mlh1 rad18 strain growth inhibition; at 50.0 µM; active compounds read high
# Method in brief: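 Yeast w/ defined DNA-repair lesions; compound exposure; growth vs vehicle controls → % inhibition.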
# [6] = NCI Yeast Anticancer Drug Screen. Data for the bub3 strain (AID 167); settings: S. cerevisiae bub3 mutant strain, at 50.0 µM, active compounds read high
# Method in brief: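 Steps: expose the mutant yeast strain to compound; grow alongside vehicle-treated cultures; measure growth; express inhibition against the vehicle cultures.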
SMILES,growth inhibition [1] [%],growth inhibition [2] [%],growth inhibition [3] [%],growth inhibition [4] [%],growth inhibition [5] [%],growth inhibition [6]
CC1=C(C(=O)OC2CC3CCC2(C)C3(C)C)C2Nc3ccccc3N(C)C2O1 (configuration not stated),-4.75,-8.8,-3.65,-3.2,6.95,–
COc1ccc(/C=C2\CCCC(C(NO)c3ccc(OC)cc3)C2=NO)cc1 (configuration not stated),13.6,-33.4,26.8,1.15,18.2,–
O=[N+]([O-])c1ccc(C2ON=C(c3ccccc3)N2C23CC4CC(CC(C4)C2)C3)cc1 (configuration not stated),-12.6,-9,-6.1,25.5,-28.4,–
Cc1ccc(S(=O)(=O)CC(O)(C(C)C)C(C)C)cc1,-19,-8.6,-14.2,12.8,-17.4,–
CCN(c1ccccc1)S(=O)(=O)c1ccc(Oc2ccccc2)c(N)c1,27.2,-18.9,16.9,12.5,-10.8,–
CC1OC(OC2C(OC(=O)[C@]34CCC(C)(C)C[C@H]3C3=CC[C@@H]5[C@@]6(C)CC[C@H](OC7OC(CO)C(O)C(O)C7OC7OC(CO)C(O)C(O)C7O)C(C)(C)[C@@H]6CC[C@@]5(C)[C@]3(C)CC4)OCC(O)C2O)C(O)C(O)C1OC1OCC(O)C(O)C1O (some centres not stated),-24.8,-41.2,-44.5,-33.8,-23.1,–
CC(C)(C)/C=N/Nc1ccc([N+](=O)[O-])cc1[N+](=O)[O-],26.4,15.1,-0.05,-40.2,-13.3,–
CC1=COC(=O)c2ccccc2N1,15.3,1.65,-7.1,14.6,6,–
CN(C)c1ccc(C2(c3ccc(N(C)C)cc3)c3ccccc3C(=O)N2N)cc1,54.1,34.5,18.2,43.5,21.7,77.5% (active)
O=C(O)c1ccc(Br)cc1C(=O)O,7.6,3.6,1.5,4.35,-1.6,–
O=C(Nc1ccccc1C(=O)N/N=C/c1ccccc1Cl)c1ccccc1Cl,-36.5,-14.1,5.1,-25.9,4.1,–
C=CCC12CC(O)C(O)CC1(OC)OC(c1cc(OC)c(OC)c(OC)c1)C2C (configuration not stated),-1.1,-8.75,-8.1,-4.75,7.9,–
c1ccc(-c2cnc(-c3ccccc3)cn2)cc1,1.3,10.6,-6.15,41.6,-15.4,–
CC(=O)OCc1cn(S(=O)(=O)c2ccc(C)cc2)cn1,17.9,-2.45,19.1,-2.65,-51.9,–
C=C1C(=O)O[C@@H]2[C@H]3[C@H](C)C(=O)C=C[C@]3(C)CC[C@@H]12,21.3,-24.9,39,13.4,-23.6,–
[Cl][Pd][Cl].[NH-]CC1(C[NH-])CCCCC1,3.5,-1.1,3.75,-64.2,5.95,–
CC1CCC(C(C)(C)c2ccccc2)C(=O)C1 (configuration not stated),12.1,-17.6,-9.4,19.4,15.4,–
CN(C)CC1CCCC/C1=N/O (configuration not stated),0.5,-6.75,-9.4,-17.5,-5.15,–
CC(=O)O[C@@H]1[C@H]2O[C@H]2[C@H]2O[C@@]2(COC(=O)c2ccccc2)[C@H]1OC(C)=O,12.8,-25.2,24.4,-6,-38.5,–
CCOc1c(N=Nc2ccc(OC)cc2)c(C)nn1C(N)=S,-12.5,-1.5,2.85,-48.7,15.2,–
COC(=O)C1CCCN1C(=O)C(C)=O (configuration not stated),16.9,10.4,-4.85,-40.5,-5.45,–
O=C(O)C(CNCc1ccccc1)(c1ccccc1)c1ccccc1,5.55,-9.25,10.3,4.9,12.7,1.3%
